Holding throughout (assay): NCI-60 one-dose screen, 48 h (100 = growth as untreated, 0 = no growth, -100 = all killed)
The subject of one assay is DU-145 prostate. As to conditions: 10 µM unless noted.
Another assay has as its system K-562 leukemia. As to conditions: 10 µM unless noted.
Another assay has as its system MALME-3M melanoma. As to conditions: 10 µM unless noted.
A further assay relates to MDA-MB-231 breast. As to conditions: 10 µM unless noted.
The test system of the next assay is RXF 393 renal. The following applies: 10 µM unless noted.
The next assay deals with SF-268 CNS. As to conditions: 10 µM unless noted.
A further assay deals with SF-295 CNS. The following applies: 10 µM unless noted.
For the next assay, the system named is SF-539 CNS. As to conditions: 10 µM unless noted.
The test system of the next assay is UACC-257 melanoma. The following applies: 10 µM unless noted.
For a further assay, the system named is M14 melanoma. The following applies: 10 µM unless noted.
For the next assay, the system named is HCT-15 colon. As to conditions: 10 µM unless noted.
For the next assay, the system named is HT29 colon. As to conditions: 10 µM unless noted.
The subject of another assay is SNB-75 CNS. As to conditions: 10 µM unless noted.
Another assay deals with SNB-19 CNS. The following applies: 10 µM unless noted.
Another assay relates to U251 CNS. As to conditions: 10 µM unless noted.
In another assay the test system is PC-3 prostate. The following applies: 10 µM unless noted.
The test system of another assay is SK-MEL-5 melanoma. The following applies: 10 µM unless noted.
Another assay concerns UACC-62 melanoma. The following applies: 10 µM unless noted.
For another assay, the system named is LOX IMVI melanoma. As to conditions: 10 µM.
In another assay the test system is SK-MEL-28 melanoma. As to conditions: 10 µM unless noted.

The structures appear in SMILES notation. Compounds without any hit were thinned out: in the full panel of roughly 83,000, 20% have a hit.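 Compound tested at a single concentration for 48 hours in 96-well plates; a percent growth value below 10 was scored as active.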 Unmarked numbers belong to inactive results. The source made the active and inactive calls.

This note sets out measurements from PubChem BioAssay (NCI).

With `Cn1cc(-c2cc3nc(-c4c[nH]c5ccc(Cl)cc45)cc(N)n3n2)c2ccccc21`, the growth in the assay with DU-145 prostate was -85.9% (active); in the assay on K-562 leukemia, 1.64% (active); in the assay on MALME-3M melanoma, -74.4% (active); with MDA-MB-231 breast, -56.2% (active); in the assay with RXF 393 renal it was -80.1% (active); with SF-268 CNS, -44.9% (active). Also, the growth in the assay with SF-295 CNS is -82.9% (active); with SF-539 CNS, -87.9% (active); with UACC-257 melanoma, -84.8% (active); with M14 melanoma, -89.6% (active); with HCT-15 colon it was -86.2% (active); in the assay on HT29 colon, -80.7% (active). The growth in the assay with SNB-75 CNS is -67.5% (active); with SNB-19 CNS, -72.3% (active); with U251 CNS, -83% (active); in the assay with PC-3 prostate, -80.9% (active); in the assay on SK-MEL-5 melanoma, -84.8% (active); in the assay on UACC-62 melanoma, -70.9% (active). For the same compound, the values for the growth in the assay with LOX IMVI melanoma and with SK-MEL-28 melanoma were -80.7% (active) and -97.4% (active), respectively.
With `N/C(=N\c1nc2ccccc2s1)NC(=O)Nc1ccc(Cl)cc1Cl`, the growth with DU-145 prostate is -74.2% (active); in the assay with K-562 leukemia, 9.51% (active); in the assay on MALME-3M melanoma, -75.2% (active); with MDA-MB-231 breast, -83.4% (active); in the assay with RXF 393 renal, -84% (active); in the assay with SF-268 CNS it was -2.76% (active). Also, the growth in the assay with SF-295 CNS was -98.5% (active); in the assay with SF-539 CNS it was -78.2% (active); in the assay with UACC-257 melanoma, 18.8%; with M14 melanoma it was -53.6% (active); in the assay on HCT-15 colon it was -25.7% (active); in the assay with HT29 colon it was -90.1% (active). Besides, the growth was -68.8% (active) with SNB-75 CNS; -23.5% (active) with SNB-19 CNS; -97.9% (active) with U251 CNS; -2.3% (active) in the assay with PC-3 prostate; -56.5% (active) in the assay on SK-MEL-5 melanoma; -49.8% (active) in the assay with UACC-62 melanoma. For the same compound, the growth is -96.8% (active) in the assay with LOX IMVI melanoma and -33.2% (active) with SK-MEL-28 melanoma.
As for `COc1ccc2[nH]cc(-c3cc(N)n4nc(-c5cn(C)c6ccccc56)cc4n3)c2c1`, the growth in the assay with DU-145 prostate was -64.7% (active); in the assay with K-562 leukemia, 4.69% (active); in the assay on MALME-3M melanoma it was -75.5% (active); in the assay on MDA-MB-231 breast it was -44.8% (active); with RXF 393 renal it was -83.9% (active); in the assay on SF-268 CNS, -11.7% (active). Further, the growth was -81% (active) with SF-295 CNS; -82% (active) in the assay on SF-539 CNS; -86.2% (active) with UACC-257 melanoma; -91.1% (active) in the assay with M14 melanoma; -83.4% (active) with HCT-15 colon; -73.7% (active) with HT29 colon. The growth is -52.4% (active) with SNB-75 CNS; -48.4% (active) in the assay with SNB-19 CNS; -85.3% (active) with U251 CNS; -67.6% (active) with PC-3 prostate; -96.3% (active) in the assay with SK-MEL-5 melanoma; -76.5% (active) with UACC-62 melanoma. Further, the growth was -67.9% (active) in the assay with LOX IMVI melanoma and -92.9% (active) with SK-MEL-28 melanoma.
`COC(=O)/C=C/c1cccc2c1C(=O)NC(C)(c1cc3cc4ccccc4cc3oc1=O)N2` (stereo not given): the growth with DU-145 prostate was 46.1%; in the assay on K-562 leukemia it was 46.7%; in the assay on MALME-3M melanoma, 19.6%; in the assay on MDA-MB-231 breast, 28.5%; in the assay with RXF 393 renal, -0.792% (active); with SF-268 CNS it was 42.8%. Besides, the growth is 75.3% in the assay on SF-295 CNS; 44.7% in the assay with SF-539 CNS; 77.8% with UACC-257 melanoma; 55.9% in the assay on M14 melanoma; 54.6% in the assay on HCT-15 colon; 32.9% with HT29 colon. For the same compound, the growth is 61.8% in the assay on SNB-75 CNS; 49.7% in the assay on SNB-19 CNS; 43.8% in the assay on U251 CNS; 38.9% with PC-3 prostate; 79.5% in the assay with SK-MEL-5 melanoma; 49.2% in the assay with UACC-62 melanoma. In addition, the growth is 6.32% (active) in the assay with LOX IMVI melanoma and 58% in the assay on SK-MEL-28 melanoma.
For `O=C(O)Cn1c(O)c(/C=C2/C=c3cc4c(cc3=NC2=O)OCCO4)sc1=S`, the growth is 118% in the assay on DU-145 prostate; 106% in the assay on K-562 leukemia; 100% with MALME-3M melanoma; 103% with MDA-MB-231 breast; 117% in the assay on RXF 393 renal; 118% in the assay with SF-268 CNS. Further, the growth in the assay with SF-295 CNS is 94.6%; in the assay on SF-539 CNS, 107%; in the assay with UACC-257 melanoma, 108%; in the assay on M14 melanoma it was 111%; with HCT-15 colon, 98.5%; in the assay with HT29 colon it was 119%. The growth with SNB-75 CNS was 101%; in the assay with SNB-19 CNS it was 97.9%; with U251 CNS it was 109%; with PC-3 prostate, 106%; in the assay with SK-MEL-5 melanoma, 107%; with UACC-62 melanoma, 94.8%. The growth was 93.6% in the assay with LOX IMVI melanoma and 116% in the assay on SK-MEL-28 melanoma.
On to `C#CCOc1ccc(/C=N/Nc2nc(-c3cc4cc(OC)ccc4oc3=O)cs2)cc1OC`, for which the growth in the assay with DU-145 prostate is 31.5%; in the assay on K-562 leukemia it was 34.7%; in the assay on MALME-3M melanoma it was 2.64% (active); in the assay on MDA-MB-231 breast, 44%; in the assay with RXF 393 renal, -88.8% (active); in the assay on SF-268 CNS it was 57.2%. Also, the growth with SF-295 CNS is 41.2%; with SF-539 CNS it was 28.2%; in the assay with UACC-257 melanoma, 54.7%; in the assay with M14 melanoma it was 42.2%; in the assay with HCT-15 colon, 60.5%; in the assay with HT29 colon, 29.2%. Moreover, the growth in the assay with SNB-75 CNS was 102%; in the assay on SNB-19 CNS it was 75.3%; in the assay with U251 CNS, 38.5%; in the assay with PC-3 prostate it was 20.8%; in the assay on SK-MEL-5 melanoma it was 39.2%; in the assay on UACC-62 melanoma it was 54.4%. Moreover, the growth with LOX IMVI melanoma is 22.8%; with SK-MEL-28 melanoma it was 18.9%.
For the compound `Cc1ccc(S(=O)(=O)c2nc(S(=O)(=O)c3ccc(C)cc3)c(N3CCN(C)CC3)s2)cc1`, the growth in the assay on DU-145 prostate is 52.6%; in the assay with K-562 leukemia it was 15.7%; in the assay with MALME-3M melanoma it was 73.5%; in the assay on MDA-MB-231 breast, 84.4%; in the assay with RXF 393 renal it was 30.3%; with SF-268 CNS it was 78.7%. Besides, the growth in the assay on SF-295 CNS is 102%; in the assay on SF-539 CNS, 57.5%; in the assay with UACC-257 melanoma it was 85.8%; with M14 melanoma, 74%; with HCT-15 colon it was 24.6%; in the assay with HT29 colon, 56%. Further, the growth is 91.3% in the assay on SNB-75 CNS; 85.7% with SNB-19 CNS; 52.9% in the assay on U251 CNS; 78.8% with PC-3 prostate; 63.2% in the assay on SK-MEL-5 melanoma; 48% in the assay on UACC-62 melanoma. In addition, the growth is 30.4% in the assay on LOX IMVI melanoma and 68.8% with SK-MEL-28 melanoma.
